# Laboratory results reported in the supplement of paper PMC6555819.
# What was measured:
# Experiment in all cases: PBM binding z-score (relative to random genomic background probes); higher = stronger binding; sequences stand for … in GC…GCGATTGACAGCGTAGAATGAAGG
# [1] = test system: FXR:RXRa (NR concentration 270 nM, RXRa partner concentration 90 nM)
# How it was run: (§1)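 The probes on custom Agilent 4×180K protein-binding microarrays were double-stranded, with 34-nt variable regions bearing direct-repeat seeds, single-nucleotide variants, half-site ablations and random human genomic background sequences. Incubation lasted 1 h with ligand-free nuclear receptor dimers in PBS pH 7.4, 2% milk, 0.02% Triton X-100, 1 mM DTT, 0.2 mg/mL BSA and 0.4 mg/ml salmon testes DNA. Antibodies against each partner (one per run) detected bound dimers, and fluorescence scans were regression-normalized. Binding z-scores take the random background probes as reference.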
# [2] = test system: LXRa:RXRa (NR concentration 270 nM, RXRa partner concentration 90 nM)
# How it was run: as §1
# [3] = test system: LXRa homodimer (NR concentration 270 nM)
# How it was run: as §1
# [4] = test system: LXRb:RXRa (NR concentration 270 nM, RXRa partner concentration 90 nM)
# How it was run: as §1
# [5] = test system: LXRb homodimer (NR concentration 270 nM)
# How it was run: as §1
# [6] = test system: PPARa:RXRa (NR concentration 270 nM, RXRa partner concentration 90 nM)
# How it was run: as §1
# [7] = test system: PPARg:RXRa (NR concentration 180 nM, RXRa partner concentration 90 nM)
# How it was run: as §1
# [8] = test system: PPARg:RXRa 270nM:90nM, anti-RXR (NR concentration 270 nM, RXRa partner concentration 90 nM)
# How it was run: as §1
# [9] = test system: PPARg:RXRa 30nM:10nM, anti-RXR (NR concentration 30 nM, RXRa partner concentration 10 nM)
# How it was run: as §1
# [10] = test system: PPARg:RXRa 90nM:30nM, anti-RXR (NR concentration 90 nM, RXRa partner concentration 30 nM)
# How it was run: as §1
# [11] = test system: PPARg:RXRa DBDmut IVT, anti-RXR (DBD mutation: RXRa K156A/R161A, NR concentration 270 nM, RXRa partner concentration 90 nM)
# How it was run: as §1
# [12] = test system: PPARg:RXRa IVT, anti-PPARg (NR concentration 270 nM, RXRa partner concentration 90 nM)
# How it was run: as §1
# [13] = test system: PPARg DBDmut:RXRa IVT, anti-PPARg (DBD mutation: PPARg1 K132A/R137A, NR concentration 270 nM, RXRa partner concentration 90 nM)
# How it was run: as §1
# [14] = test system: PPARg DBDmut IVT, anti-PPARg (DBD mutation: PPARg1 K132A/R137A, NR concentration 270 nM)
# How it was run: as §1
# [15] = test system: PPARg homodimer (NR concentration 180 nM)
# How it was run: as §1
# [16] = test system: PXR:RXRa (NR concentration 270 nM, RXRa partner concentration 90 nM)
# How it was run: as §1
# [17] = test system: PXR homodimer (NR concentration 270 nM)
# How it was run: as §1
# [18] = test system: RARa:RXR (NR concentration 270 nM, RXRa partner concentration 90 nM)
# How it was run: as §1
# [19] = test system: RARa homodimer (NR concentration 270 nM)
# How it was run: as §1
# [20] = test system: RARb:RXRa (NR concentration 270 nM, RXRa partner concentration 90 nM)
# How it was run: as §1
Sequence,PBM binding z-score [1],PBM binding z-score [2],PBM binding z-score [3],PBM binding z-score [4],PBM binding z-score [5],PBM binding z-score [6],PBM binding z-score [7],PBM binding z-score [8],PBM binding z-score [9],PBM binding z-score [10],PBM binding z-score [11],PBM binding z-score [12],PBM binding z-score [13],PBM binding z-score [14],PBM binding z-score [15],PBM binding z-score [16],PBM binding z-score [17],PBM binding z-score [18],PBM binding z-score [19],PBM binding z-score [20]
CCGAGTAGGTCATGGGGCATTCAGGCAACGGTGA,4.82,3.04,0.422,2.42,-0.503,4.92,8.14,7.29,6.6,7.69,5.78,6.73,0.331,-0.486,2.5,2.15,-0.103,3.58,0.815,3.78
ACAGACAGGTGAGTTAAGGTAACTCAGCTGGACG,0.488,-0.196,-0.499,-0.279,-0.347,0.226,0.637,0.279,0.254,0.0651,0.272,0.601,0.0974,0.513,0.279,0.151,-0.384,1.29,-0.525,0.48
ACTCGGAGGAGAAAGGTCAGAGCTACGCCAGTGA,2.6,3.16,0.746,2.72,-0.215,3.8,3.76,4.3,2.61,4.29,0.262,1.73,-0.454,-0.291,2.29,3.09,0.0761,3.7,1.26,3.93
AATACAGGGTCACTAGGACAGAGTAGGTACGAAT,6.09,5.02,1.08,3.97,1.27,5.77,8.06,6.39,3.02,5.18,3.86,5.7,2.64,3.05,2.54,3.17,0.566,4.21,1.62,4.27
ACTATTAGATGAGACGAGGGCAACCGATAGGTTG,0.455,0.107,0.389,0.0232,0.456,0.35,1.04,0.132,0.496,0.603,0.41,0.591,1.15,1.11,1.13,0.465,0.757,0.634,1.38,0.915
CCTCCAAGGTCAATGCTAGGTCAGTGAAAGCATT,6.43,5.53,2.29,4.51,1.02,5.22,3.95,4.93,1.2,3.28,3.02,3.34,-0.0903,-0.621,4.19,4.52,1.09,5.43,1.36,5.22
CTACCAAGGTGAACAAGCTCGTTGATTACTATTC,0.329,0.121,-0.188,0.479,-0.421,0.984,0.332,0.345,-0.0799,0.167,2.56,2.23,0.852,0.253,0.000283,-0.0454,-0.0254,0.251,0.281,1.41
ATCGAAACGTCGAGGTGAGTATAGAGAAAGGGAA,-0.226,-0.343,-0.626,-0.525,-0.471,-0.00336,0.304,-0.503,0.3,-0.335,-1,0.225,0.306,0.714,-0.637,-0.126,-0.0991,0.0247,-0.11,0.508
CAAACTAGGTCGCCGGAAGGTCAAAGTCCGCATG,3.54,4.14,2.85,3.54,0.401,4.61,5.39,4.95,2.29,4.13,6.5,6.56,2.57,0.739,3.61,4.72,0.959,5.67,0.693,3.94
CCTACTGGGCCACGAAAGGTCATAGATTCAGTGA,3.74,5.02,4.02,4.2,0.194,4.78,4.68,4.98,2.28,4.2,5.75,6.04,0.35,1.08,3.16,4.97,0.915,5.39,0.471,4.03
TAGCCTAGGTCATTCATGGGCCAGTATAGAAAGC,4.38,3.5,0.512,2.34,0.48,3.38,2.02,2.1,0.373,1.1,1.41,2.53,0.271,0.314,1.08,1.66,-0.168,2.61,-0.242,3.66
AATACAGGGTTACTAGGCCAGAGTAGGTACGAAT,0.737,1.26,0.201,1.17,0.122,3.39,4.79,4.22,1.52,3.29,2.82,4.59,1.84,1.12,1.19,0.457,0.173,0.852,0.718,1.38
CTCGAAAGGTCGTGCTCAAGTGAGTATACCAAAC,5.4,3.95,0.0272,3.51,0.363,4.73,2.57,3.77,0.732,2.35,0.992,1.58,1.46,0.784,1.8,3.15,0.371,3.74,-0.14,3.97
ATCGAAAGGTCGAGCTGAGTATAGAGAAAGGGAA,4.53,3.69,-0.419,2.54,0.538,4.36,2.96,3.02,1.22,1.96,-0.357,1.22,1.33,0.108,0.956,2.5,-0.467,2.89,0.139,3.94
CCTAGCAGGCTAGGGTCACTCAAGCATTTCGCTT,2.86,2.4,-0.638,2.55,-0.881,3.67,0.643,1.87,-0.254,0.841,0.26,0.393,-1.9,-1.59,1.58,3.3,-0.41,4.27,-0.0687,2.89
TCAGCTAGGTCAGTTGGTCAGCTAACGAGCTGCC,0.695,0.358,-0.597,0.201,-0.435,1.22,0.615,1.71,1.93,1.94,2.84,2.65,-0.243,0.225,-0.166,0.0327,-1.06,0.304,-0.936,3.31
ATCTCTAGGTAAGACTCAGTTCAGTGACGAACGC,0.592,0.636,0.724,0.467,0.883,0.279,0.47,0.379,0.0999,0.176,2.2,1.36,0.803,0.863,0.854,1.11,2.01,0.642,1.18,0.528
TCTGCTAGGTGAACGATGGTCAGCTAATCTGCTA,-0.414,-0.432,-0.946,-0.499,-1.35,0.449,0.238,0.769,1.17,0.916,3.12,2.97,-0.708,-0.769,-0.746,-0.428,-0.962,-0.153,-1.26,0.881
CCTTACGGGTCACTCCAGGTTATAGTATCGGAGT,4.76,7.84,2.33,5.52,0.0567,4.62,3.5,3.93,1.33,2.85,2.7,3.52,0.75,0.31,1.56,4.94,0.228,3.64,0.304,3.8
CAAACTAGGTCACAGAGGTCAATGTCCGTGCGTA,6.85,6.22,6.83,6.14,1.81,6.32,10,8.44,6.44,8.59,8.72,9.05,4.01,2.12,4.75,6.6,10.6,7.36,2.65,5.17
ATCGAAAGGTCGACGAGGTGTGTATACACCGTTT,3.98,3.28,0.0715,2.62,0.354,4.22,2.22,3.12,1.02,2.17,0.053,1.53,-0.0457,0.936,1.17,2.67,-0.171,2.91,0.322,3.74
CTTCCAAGGTCAATGCTAGGTCAGTGAAAGCATT,6.83,5.58,3.58,4.25,1.7,5.14,4.42,4.73,1.5,3.45,3.33,4.08,1,0.112,4.08,4.64,1.63,6.06,0.988,5.2
TGAATGAGGTTATAAGATCGGGGAACGTTGCAAA,1.36,1.27,-0.276,1.05,0.228,2.6,0.897,1.59,0.637,1.13,1.5,1.78,1.32,0.272,-0.104,0.636,-0.242,1.05,-0.252,1.08
ATATGTAGATTATCGGGTCATTCAGTTTGCGCAT,2.14,2.5,1.98,2.47,0.87,2.81,1.63,1.77,0.662,1.31,2.57,2.72,1.49,1.26,1.63,3.39,6.51,2.84,0.767,1.85
GCTTGTAGATCCAGGTTAAGAAAGACTAAGCTAA,-0.143,-0.0321,-0.394,-0.191,-0.462,0.491,-0.204,0.0602,-0.441,-0.11,1.08,0.859,0.236,-0.304,0.202,-0.27,-0.237,0.118,0.241,0.0746
TCACATAGGTAAAAGGTGAAAGTCGGTGTGGTAA,1.8,1.56,0.139,1.69,-0.337,4.37,5.76,6.66,5.78,7.03,2.98,3.19,0.93,0.575,1.93,1.81,0.153,3.24,0.922,1.92
TCTTGTAGATCAAGCAGGTAAAGAAAGCCTGAGT,0.242,0.228,-0.344,0.219,-0.624,0.499,-0.39,0.967,2.41,1.62,1.45,0.35,0.0649,0.0829,0.161,0.0667,0.176,0.203,-0.0123,-0.301
CGTCAAAGTTCAACTAAGGTAACGTTAAGCACGC,7.22,6.43,4.8,4.26,2.3,5.14,5.07,5.53,2.21,4.37,0.539,2.1,1.06,1.28,3.26,5.84,4.4,4.54,2.15,5.22
